# Compounds with a hit are over-represented: about 1.1% of the library has one in this group of screens.
# HTR5A ag ctr: counter-screen for OPRM1-OPRD1 agonists: human HTR5A agonism; P47898; HTR5A agonist assay, luminescence, cell-based; activation, % at 9.3 µM; hit rate 0.61% among 340,000; AID 504692; in the data active = activation mostly above about 9.5%, no sharp cut-off; inactive = mostly below about 7.6%;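 note: 0% = cells with vehicle only and 100% = reference agonist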
# MOR-DOR ag-1: OPRM1-OPRD1 heterodimerization agonism. hit rate 0.3% among 340,000. cells, luminescence. activation, % at 9.3 µM. AID 504326. P35372+P41143;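 note: 0% = vehicle-treated cells and 100% = reference agonist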
# HTR5A inv ctr: counter-screen for OPRM1-OPRD1 inverse agonists: human HTR5A inverse agonism. hit rate 0.083% among 340,000. inhibition, % at 9.3 µM. HTR5A cell line, luminescence; in the data active = inhibition mostly above about 23%, no sharp cut-off; inactive = mostly below about 18%;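 note: 0% = cells with DMSO and 100% = no-cell wells with DMSO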
# OPRM1-OPRD1 inv: inverse agonists of human mu-delta opioid receptor heterodimerization | P35372+P41143 | inhibition, % at 9.3 µM | hit rate 0.21% among 340,000 | cell-based MOR-DOR heterodimer luminescence, inverse agonism | AID 504357; in the data active = inhibition above about 22%, passing the limit was not always enough;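 note: 0% = cells with DMSO and 100% = wells without cells with DMSO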
# MOR-DOR ag-2: opioid heterodimer agonism, HTR5A counter-screen; shares compounds with HTR5A ag ctr; U2OS counter-screen cells, complementation luminescence, 3 h; activation, % at 9.3 µM; hit rate 13% among 800; AID 504913
# HTR5A ag confirm: HTR5A (human) agonism, confirmation | activation, % at 9.3 µM | hit rate 17% among 800 | HTR5A agonist cell assay, luminescence | shares compounds with HTR5A ag ctr; in the data active = activation above about 17%;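 note: 0% = cells with vehicle only and 100% = full reference agonist response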
# Starred values were filed as active, the others as inactive; . = not tested or not shown. Cut-off read from the data, not from the text of the source, unless noted: active = activation above about 18%; inactive = the rest.
SMILES,HTR5A ag ctr,MOR-DOR ag-1,HTR5A inv ctr,OPRM1-OPRD1 inv,MOR-DOR ag-2,HTR5A ag confirm
CC(C)C[C@H](NC(=O)N1CC(=O)Nc2ccccc21)C(=O)N[C@@H](Cc1c[nH]c2ccccc12)C(=O)O,40*,-3,-1,16,0,-2
COc1ccc(OC)c(NC(=O)c2cc(OC(C)=O)cc(C(=O)Nc3cc(OC)ccc3OC)c2)c1,18*,3,-68,-14,0,-4
Cc1cc(S(=O)(=O)Nc2ccc(C(=O)NCCCN3CCCC3=O)cc2)ccc1F,4,0,-7,1,.,.
COc1cccc(NC(=O)c2cc(-c3ccncc3)nc3c(C)cc(C)cc23)c1,16*,7,-9,-32,6,8
O=S(=O)(c1cnc(Cl)c(Cl)c1)N1CCc2ccccc21,16*,5,-46,-30,121*,-1
Cc1cc(-c2nnc(CCC(=O)N(CC3CCC3)CC3CCCO3)o2)no1 (centres undefined),-4,0,12,-1,.,.
COc1cc(C=O)ccc1OCC(=O)Nc1ccc2c(c1)OCO2,-2,-5,6,21,.,.
COc1ccc(CNC(=O)C2CCN(S(=O)(=O)c3ccccc3)CC2)cc1,21*,-1,-50,6,3,1
CN(Cc1ccco1)C(=O)c1ccc(OC2CCN(Cc3ccccn3)CC2)cc1,1,-2,-3,8,.,.
CS(=O)(=O)Nc1cccc(C(=O)CC2(O)C(=O)Nc3ccccc32)c1 (centres undefined),-2,-3,5,17,.,.
CC[C@H](C)Cc1cn([C@@H](CCCN=C(N)N)C(=O)NCCCCCCCCCCC(=O)N2CCNCC2)nn1,6,-2,-15,9,.,.
CCN(CC)c1ccc(N=C2C(=O)Nc3ccccc32)cc1,-3,-5,10,24,.,.
CCn1cc(C(=O)N[C@@H](CCSC)C(=O)NCCCn2ccnc2)c(=O)c2cc3c(cc21)OCO3,1,-2,0,9,.,.
COc1cccc(S(=O)(=O)NCc2ccc(C(=O)Nc3cccc(Cl)c3)cc2)c1,19*,6,-46,-27,-3,-1
CCn1c(C)nc2cc(C(=O)N/N=C/c3ccc(OC)c(O)c3)ccc21,14*,0,-27,-1,0,-1
Cc1cc(C)n2nc(C(=O)OCC(=O)Nc3ccc(C)c(S(=O)(=O)N(C)C)c3)nc2n1,-2,-3,10,13,.,.
O=C(c1ccc(Cl)c(S(=O)(=O)N2CCCC2)c1)N1CCN(c2ccccc2F)CC1,21*,2,-68,-10,-3,-8
CC(C)NC(=O)c1ccc(COc2cc(Cl)ccc2Cl)o1,4,0,-16,1,.,.
COc1cc(C)c(NC(=O)COc2cccc3c2OC(C)(C)C3)cc1OC,6,-1,-14,4,.,.
COc1ccc2oc(=O)c(C(=O)N3CCc4ccccc43)cc2c1,15*,-1,-6,4,3,6
CCOc1ccc(NC(=O)Nc2nc(SCC)ns2)cc1,18*,15,24,-77,2,5
O=C(Nc1nncs1)C1CC(=O)N(CCc2ccc(F)cc2)C1 (centres undefined),4,-2,1,10,.,.
O=C(O)c1cccc(N2C(=O)C3CC=CCC3C2=O)c1 (centres undefined),1,-4,10,18,.,.
Cc1cc(NC(=O)NC(=O)c2ccccc2F)no1,-1,-3,-13,17,.,.
O=C(c1ccc2c(Cl)c3c(nc2c1)CCCC3)N1CCN(c2ccc(F)cc2)CC1,16*,1,-41,-8,5,5
SMILES,HTR5A ag ctr,MOR-DOR ag-1,HTR5A inv ctr,OPRM1-OPRD1 inv,MOR-DOR ag-2,HTR5A ag confirm
Cc1ccc(C(=O)OCC(=O)N2CCCCCC2)c(O)c1,-3,-4,-7,16,.,.
Cc1ccc(C(=O)N2CCCC(N3CCN(c4cccc(C(F)(F)F)c4)CC3)C2)s1 (centres undefined),15*,5,10,-26,6,6
CC(OC(=O)c1ccc(Cl)nc1)C(=O)Nc1ccc2c(c1)OCO2 (centres undefined),19*,-3,-53,12,1,2
O=C(NNC(=O)c1ccccc1-c1ccccc1C(=O)O)c1ccccc1,-2,-1,5,7,.,.
Cc1ccc(Oc2nnc(-c3ccccc3)cc2C#N)cc1,18*,6,-26,-25,6,4
CCNC(=S)N(CCCO)Cc1cc2cc3c(cc2[nH]c1=O)OCCO3,1,-3,-5,15,.,.
Cc1ccc(S(=O)(=O)N2CCN(C(=O)COC(=O)COc3ccccc3C(C)C)CC2)c(C)c1,1,-3,-2,12,.,.
O=[N+]([O-])c1ccc(S(=O)(=O)NN=C2CCCCC2)cc1,15*,-1,-55,7,2,4
Oc1c(Br)cc(Br)cc1CNc1cccc2cccnc12,16*,7,-1,-35,13,-3
Cc1cc(NS(=O)(=O)c2ccc(NC(=O)COc3ccc(Cl)c(C)c3)cc2)no1,-2,0,-4,1,.,.
O=c1[nH]c(C2CCN(S(=O)(=O)c3ccccc3C(F)(F)F)CC2)nc2c1nnn2Cc1ccccc1,16*,3,-47,-21,0,5
COc1ccc(OC)c(NC(=S)N(CCc2c(C)[nH]c3ccc(C)cc23)Cc2cccs2)c1,24*,4,-68,-20,-1,-2
CCN1CCN(CC(O)COc2ccc(Cl)cc2)CC1 (centres undefined),5,-2,12,11,.,.
COc1ccc(CCN(Cc2nc3ccccc3c(=O)[nH]2)C(=O)C2CC2)cc1,9,-1,2,5,.,.
Cc1c(C(=O)Nc2ccc(S(=O)(=O)N(C)C3CCN(C)CC3)cc2)oc2c(Cl)cccc12,-3,5,9,-35,.,.
Cc1cc(NC(=O)COC(=O)c2oc3c(ccc4ccccc43)c2C)no1,0,5,-1,-30,.,.
CC1CCN(CCCNC(=O)C2CCN(S(=O)(=O)N3CCCCC3)CC2)CC1,0,-2,-14,12,.,.
COc1ccc(C(=O)N/N=C/c2cc(Br)ccc2O)cc1OC,17*,0,-55,0,-1,-3
CCn1c(C)nc2cc(C(=O)N/N=C/c3cccc(OC)c3O)ccc21,7,-2,-20,12,.,.
CC(=O)NC(=S)Nc1ccc(NC(=O)COc2ccc(Cl)cc2Cl)cc1,27*,8,-33,-52,0,-3
CCOC(=O)N1CCN(C(=O)CCC(=O)N2CCOc3ccc(C)cc32)CC1,21*,-2,-51,8,4,-2
O=C(c1ccc(Cl)c(S(=O)(=O)NCc2ccccc2)c1)N1CCN(c2ccccn2)CC1,21*,0,-45,2,1,14
CCn1c(=O)c(C(=O)Nc2ncccc2C)c(O)c2ccccc21,16*,-1,-43,7,3,10

# Bioassay records: PubChem BioAssay, The Scripps Research Institute Molecular Screening Center
